{"source": "PubChem BioAssay AID1006", "about": "(Sanford-Burnham Center for Chemical Genomics, 2008)", "note": "Where “and” joins values, the source holds several entries; their conditions need not be identical. Equal values may be shown once. Hit rate of the full screen: of about 200,000 compounds, about 3,000 (1.5%) were called active. For the sample, actives were picked, then their nearest neighbours and some compounds at random. Unmarked numbers belong to inactive results.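 Rule for the calls: active = inhibition above about 50% when tested at 10 µM (limit read from the data); inactive = the rest.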"}
{"biological_target": "Luciferin 4-monooxygenase (Photinus pyralis) (UniProt P08659)", "sequence (P08659 whole entry, looked up)": "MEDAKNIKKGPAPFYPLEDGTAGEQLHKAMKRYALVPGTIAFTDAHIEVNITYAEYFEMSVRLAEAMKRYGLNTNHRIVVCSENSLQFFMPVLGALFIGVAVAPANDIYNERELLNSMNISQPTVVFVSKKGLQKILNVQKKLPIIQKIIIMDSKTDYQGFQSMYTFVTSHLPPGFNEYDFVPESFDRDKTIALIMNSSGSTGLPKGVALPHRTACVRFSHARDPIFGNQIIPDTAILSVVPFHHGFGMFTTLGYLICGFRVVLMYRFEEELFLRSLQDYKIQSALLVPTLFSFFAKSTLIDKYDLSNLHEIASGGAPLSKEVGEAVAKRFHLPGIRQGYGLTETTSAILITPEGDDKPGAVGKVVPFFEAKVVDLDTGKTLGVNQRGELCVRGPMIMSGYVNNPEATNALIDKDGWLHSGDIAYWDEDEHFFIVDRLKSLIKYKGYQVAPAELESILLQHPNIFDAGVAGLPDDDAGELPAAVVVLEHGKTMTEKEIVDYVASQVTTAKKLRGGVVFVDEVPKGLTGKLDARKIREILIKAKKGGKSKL", "assay": "firefly luciferase enzyme inhibitors, primary screen, artefact control for luciferase-based inhibitor screens, biochemical, luminescence, ATPLite (AID 1006)", "conditions": "10 min, at 10 µM, stronger effect = higher value"}
{"smiles": "CCC(=O)Oc1cccc(C(=O)Nc2ccc(-c3nnc(-c4ccco4)o3)cc2)c1", "inhibition": "-4.9%"}
{"smiles": "Clc1cccc(N=C2NN=C(c3ccc4c(c3)OCCO4)CS2)c1", "inhibition": "51.5% (active)"}
{"smiles": "Cc1ccccc1N/N=C/c1ccc(N2CCOCC2)cc1", "inhibition": "-3.5%"}
{"smiles": "COc1c(Cl)cc(C(=O)Nc2ccc(Cl)cn2)cc1Cl", "inhibition": "-5.9%"}
{"smiles": "O=c1c2c(nc3nc[nH]n13)CCC2", "inhibition": "-4.1%"}
{"smiles": "CNC(=O)COC(=O)c1cc(-c2ccc(OC)cc2)nc2ccccc12", "inhibition": "54.2% (active)"}
{"smiles": "COc1ccccc1C(=O)Nn1c(-c2cccs2)nc2ccccc2c1=O", "inhibition": "-0.5%"}
{"smiles": "COc1ccc(OC)c(S(=O)(=O)Nc2cccc(-c3ccc4nncn4n3)c2)c1", "inhibition": "-2.6%"}
{"smiles": "c1csc(-c2nc(-c3ccncc3)no2)c1", "inhibition": "17.7%"}
{"smiles": "CCOC(=O)CSc1nnc(-c2ccncc2)o1", "inhibition": "0.6%"}
{"smiles": "COc1ccc(C(=O)NCC(=O)N/N=C/c2ccc([N+](=O)[O-])s2)cc1OC", "inhibition": "2.8%"}
{"smiles": "Cc1ccc(-c2nc3ccccc3[nH]2)cc1NC(=O)c1sc2ccccc2c1Cl", "inhibition": "-3%"}
{"smiles": "CCn1cc(C(=O)Nc2cc(C)ccc2C)c(=O)c2ccc(C)nc21", "inhibition": "-5.1%"}
{"smiles": "CCCC(=O)Nc1cccc(-c2cn3ccsc3n2)c1", "inhibition": "40%"}
{"smiles": "Fc1cccc(Cc2noc(CN3CCN(c4cnccn4)CC3)n2)c1", "inhibition": "-8.2%"}
{"smiles": "CCOc1ccc(NC(=O)c2cc(C)nc3ccccc23)cc1", "inhibition": "-2.9%"}
{"smiles": "C(=N\\Nc1ccc2ccccc2n1)/c1ccc2c(c1)OCO2", "inhibition": "87.4% (active)"}
{"smiles": "O=C(/C=C/c1ccc2c(c1)OCO2)NCc1cn2cc(Cl)ccc2n1", "inhibition": "5.7%"}
{"smiles": "O=C(/C=C/c1ccc2c(c1)OCO2)NCc1ccc(F)cc1", "inhibition": "1.2%"}
{"smiles": "O=C(CN1CCN(S(=O)(=O)/C=C/c2ccccc2)CC1)Nc1ccc(N2CCOCC2)cc1", "inhibition": "-7.8%"}
{"smiles": "CCOc1ccc(S(=O)(=O)N/N=C(\\C)c2ccc(Cl)c(Cl)c2Cl)cc1", "inhibition": "1.5%"}
{"smiles": "CCOC(=O)N1CCN(CC(=O)Nc2ccc(F)cc2)CC1", "inhibition": "-7.1%"}
{"smiles": "COc1cccc(N(CC(=O)Nc2cccc(N(C)S(C)(=O)=O)c2)S(C)(=O)=O)c1", "inhibition": "-3.8%"}
{"smiles": "COc1cc(/C=C/C(=O)OCC(=O)N2CCOCC2)ccc1OCC#N", "inhibition": "-6%"}
{"smiles": "CSCCC(Nc1nc2ccccc2s1)C(=O)O", "note": "(stereo not given)", "inhibition": "-2%"}
{"smiles": "Cc1cc(C(=O)COC(=O)C2CC2)c(C)n1-c1ccc(F)cc1", "inhibition": "95% (active)"}
{"smiles": "O=C(CSc1nc(O)c(Cc2ccccc2)c(=O)[nH]1)Nc1nc2c(s1)CCCC2", "inhibition": "-3%"}
{"smiles": "COc1cc(SC)ccc1C(=O)Nc1nc(C)cs1", "inhibition": "97.7% (active)"}
{"smiles": "O=C1/C(=C/c2cccs2)CCc2ccccc21", "inhibition": "76% (active)"}
{"smiles": "O=c1oc2ccccc2cc1-c1csc(Nc2ccc(O)cc2)n1", "inhibition": "17.8%"}
{"smiles": "Cc1ccc2nc(-c3ccc(SCC(=O)Nc4cc(C)on4)nc3)[nH]c2c1", "inhibition": "73.4% (active)"}
{"smiles": "CSc1ccccc1-c1nnc(-c2ccc(Cl)cc2)o1", "inhibition": "53.8% (active)"}
{"smiles": "Cc1ccccc1C1=N/C(=C/c2cccnc2)C(=O)O1", "inhibition": "34.5%"}
{"smiles": "O=C1CCCc2c1nc(-c1cccc(Cl)c1)n2O", "inhibition": "-1.6%"}
{"smiles": "Cc1cccc(/C(N)=N/OC(=O)c2ccccc2Cl)c1", "inhibition": "89.7% (active)"}
{"smiles": "COc1ccc(C)cc1-n1nnnc1SCc1nc2ccccc2c(=O)[nH]1", "inhibition": "0.3%"}
{"smiles": "Cc1ccc(CCCOC(=O)C[N+]2(C)CCCCC2)cc1", "inhibition": "-3.7%"}
{"smiles": "COc1ccc(C(=O)Nc2ccccc2C(=O)N/N=C/c2ccccc2OC)cc1", "inhibition": "97.8% (active)"}
{"smiles": "COc1cc(NC(=S)NNC(=O)CC(C)C)c(OC)cc1Cl", "inhibition": "-8.4%"}
{"smiles": "Cc1cccc(NC(=O)Nc2ccc3c(c2)OCO3)n1", "inhibition": "55% (active)"}
{"smiles": "O=C(/C=C\\c1cn(-c2ccccc2)nc1-c1cccs1)N1CCOCC1", "inhibition": "35.3%"}
{"smiles": "COc1cccc(/C(C)=N/Nc2ncc(Cl)cc2Cl)c1", "inhibition": "4.4%"}
{"smiles": "O=C(Nc1ccccc1)c1ccc2c(c1)OCO2", "inhibition": "34.2%"}
{"smiles": "Cc1occc1C(=O)Nc1nnc(C2CCCCC2)s1", "inhibition": "-4%"}
{"smiles": "CCc1cccc(C)c1NC(=S)N(CCCN1CCN(C)CC1)Cc1cccs1", "inhibition": "-0.5%"}
{"smiles": "O=C(Oc1ccc(-c2nc(-c3ccccn3)no2)cc1)c1ccccc1", "inhibition": "65.5% (active)"}
{"smiles": "Cc1cccc(C(=O)NNC(=O)c2cccc([N+](=O)[O-])c2)c1", "inhibition": "-0.8%"}
{"smiles": "COc1ccc(C(=O)Nc2ccc(S(=O)(=O)NC(C)C)cc2)cc1", "inhibition": "-3.1%"}
{"smiles": "COc1ccc(C2COC(=O)C2=N)c(NC(=O)c2ccccc2)c1", "note": "(stereo not given)", "inhibition": "-6.7%"}
{"smiles": "Cc1cc(/C=C2/NC(=O)NC2=O)c(C)n1-c1cccnc1", "inhibition": "56.5% (active)"}
{"smiles": "OCCCN1c2ccccc2Nc2nnc(-c3ccccc3)cc21", "inhibition": "57.2% (active)"}
{"smiles": "COc1ccc(-c2noc(-c3cccc(OC)c3OC)n2)cc1OC", "inhibition": "48.7%"}
{"smiles": "COc1ccc(Cl)cc1NC(=O)Cn1nc(-c2ccc(C)cc2)n(C)c1=S", "inhibition": "-5.1%"}
{"smiles": "O=C(O)COc1ccc(-c2nccc(-c3cccs3)n2)cc1", "inhibition": "77.5% (active)"}
{"smiles": "Cc1cc(C)cc(C(=O)N(CCc2ccccc2)C2=CC3CCC(C2)N3C)c1", "note": "(stereo not given)", "inhibition": "-2.2%"}
{"smiles": "O=C(OCc1ccc([N+](=O)[O-])cc1)c1ccccn1", "inhibition": "-6%"}
{"smiles": "Cc1ccc(S(=O)(=O)/N=C(/Nc2ccccn2)c2ccc(Cl)cc2)cc1", "inhibition": "-1.5%"}
{"smiles": "C=CCn1c(P(C)(=O)O)nc2ccccc21", "inhibition": "-7.9% and -5.5%"}
{"smiles": "CCOC(=O)CSc1nnc(-c2ccc([N+](=O)[O-])cc2)o1", "inhibition": "3%"}
{"smiles": "CN(C)/C=C(/C(=O)c1ccccc1)S(=O)(=O)c1ccc(Cl)cc1", "inhibition": "-5.6%"}
{"smiles": "CCc1cc2c(=O)c(-c3ccc(F)cc3)c(C(F)(F)F)oc2cc1OCC(=O)O", "inhibition": "-5.2%"}
{"smiles": "Cc1nc2ccc(NC(=O)C(F)(F)F)cc2o1", "inhibition": "-2.2%"}
{"smiles": "O=C(CCNS(=O)(=O)c1ccc(Br)s1)NCc1ccccc1Cl", "inhibition": "-3.8%"}
{"smiles": "Cc1cccc(NC(=O)CN2C(=O)c3ccccc3C2=O)c1C", "inhibition": "-4%"}
{"smiles": "CCc1ccc(NC(=O)C(=O)N/N=C(\\C)CC(=O)NCCOC)cc1", "inhibition": "10.5%"}
{"smiles": "Cc1nn(Cc2ccccc2)c(Cl)c1C(=O)OC1CCOC1=O", "note": "(stereo not given)", "inhibition": "-3.6%"}
{"smiles": "Nc1ncc(-c2cc3ccccc3oc2=O)s1", "inhibition": "32.1%"}
{"smiles": "Cc1cc(C(=O)N/N=C\\C(Br)=C\\c2ccccc2)c(C)o1", "inhibition": "22.6%"}
{"smiles": "Cc1ccc2nc(-c3ccccc3)cc(C(=O)O)c2c1", "inhibition": "15.5%"}
{"smiles": "O=C(CCN1C(=O)C2C3C=CC(C3)C2C1=O)Oc1ccc2ccccc2c1", "note": "(stereo not given)", "inhibition": "-3.9%"}
{"smiles": "Cc1ccc(-n2[nH]c(C)c(/C=N/NC(=O)c3cccc([N+](=O)[O-])c3)c2=O)cc1C", "inhibition": "94.9% (active)"}
{"smiles": "COc1cccc2sc(NNC(=O)c3nc4ccccc4s3)nc12", "inhibition": "-1.8%"}
{"smiles": "CCOc1ccc2nc(N3CCCN(C(=O)Nc4ccccc4C)CC3)c(C#N)cc2c1", "inhibition": "-2%"}
{"smiles": "Cc1cc2ccccn2c1C(=O)c1cccc(S(=O)(=O)N2CCOCC2)c1", "inhibition": "4.2%"}
{"smiles": "Cc1onc(C(=O)NCc2ccc(F)cc2)c1[N+](=O)[O-]", "inhibition": "8%"}
{"smiles": "CCN(CC)S(=O)(=O)c1cccc(C(=O)Nc2ccccc2)c1", "inhibition": "-4.6%"}
{"smiles": "COc1cccc(CNC(=O)c2n[nH]c3ccccc23)c1", "inhibition": "51.1% (active)"}
{"smiles": "O=C(CSc1ccc(/C=N/NC(=O)c2cccc(F)c2)o1)Nc1ccccc1", "inhibition": "3.7%"}
{"smiles": "COc1cccc(/C=N/NC(=O)c2[nH]nc3c2CCc2ccccc2-3)c1O", "inhibition": "28.9%"}
{"smiles": "O=C(NCCc1ccccc1)c1ccc(OCCOc2ccccc2)cc1", "inhibition": "-1.1%"}
{"smiles": "COc1ccc(N(CC(=O)NC2CCCC2)C(=O)CS(=O)CC(=O)Nc2ccc3c(c2)OCO3)cc1", "note": "(stereo not given)", "inhibition": "-6.6%"}
{"smiles": "Cc1ccc2c(c1)C(c1ccccc1)N(C(=O)c1ccc(S(=O)(=O)N3CCOCC3)cc1)CC(=O)N2", "note": "(stereo not given)", "inhibition": "-5.3%"}
{"smiles": "O=C(Nc1ccc2nccnc2c1)c1ccco1", "inhibition": "13%"}
{"smiles": "COc1ccc(/C(N)=N/OC(=O)Cc2ccccc2)cc1", "inhibition": "10.9%"}
{"smiles": "O=C1N=C(N2CCCC2)S/C1=C\\c1cccc(Br)c1", "inhibition": "-4.4%"}
{"smiles": "COc1ccc(-c2ccnc(SCC(=O)N3CCOCC3)n2)cc1", "inhibition": "-3.4%"}
{"smiles": "O=C(NCC1CCCO1)C1CCN(C2CCN(C(=O)C3CCCCC3)CC2)CC1", "note": "(stereo not given)", "inhibition": "-6.8%"}
{"smiles": "CC(Oc1ccc(Br)cc1Br)C(=O)NC1CCCC1", "note": "(stereo not given)", "inhibition": "-6.3%"}
{"smiles": "O=C(CCN1CCN(C/C=C/c2ccccc2)CC1)Nc1cccc(F)c1", "inhibition": "-5.5%"}
{"smiles": "CCn1c(/C=N/NC(=O)c2ccc(OC)cc2)nc2ccccc21", "inhibition": "8.7%"}
{"smiles": "OC(CNCc1ccc(Cl)c(Cl)c1)c1ccccc1", "note": "(stereo not given)", "inhibition": "-8.3%"}
{"smiles": "CCCCc1cc(=O)oc2cc(C)cc(OCc3nn[nH]n3)c12", "inhibition": "-6.7%"}
{"smiles": "O=C(COC(=O)C1CCCCC1)Nc1ccc([N+](=O)[O-])cc1", "inhibition": "2.8%"}
{"smiles": "COc1cc(/C=N/NC(=O)CCc2n[nH]c(=O)[nH]c2=O)ccc1O", "inhibition": "-6.6%"}
{"smiles": "O=c1[nH]c(CN2CCOCC2)nc2cc(Cl)ccc12", "inhibition": "-3.5%"}
